Assay results published in PMC3737563, “Investigation of DNA sequence recognition by a streptomycete MarR family transcriptional regulator through surface plasmon resonance and X-ray crystallography”.

target: T1, SCO3205 (MarR family regulator) (Streptomyces coelicolor, UniProt Q9KYU1 1-163); test: SPR (ReDCaT); 100 nM SCO3205 dimer; HBS-EP+ buffer: 10 mM HEPES pH 7.4, 150 mM NaCl, 3 mM EDTA, 0.05% (v/v) surfactant P20; 20 C; Biacore T200, ReDCaT SA chip; high values mean tight binding; details: protein: recombinant; tags: N-terminal His tag plus TEV site, not removed; chain copies: 2; label: biotin linker S6 hybridised to overhang; dsDNA, one strand shown
T1 sequence: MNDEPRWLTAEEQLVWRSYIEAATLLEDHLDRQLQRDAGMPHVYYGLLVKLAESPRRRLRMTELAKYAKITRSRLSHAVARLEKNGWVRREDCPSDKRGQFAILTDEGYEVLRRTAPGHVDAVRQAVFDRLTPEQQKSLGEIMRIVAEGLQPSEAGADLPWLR

| Sequence | binding signal |
| --- | --- |
| TTTTGTTTAATGTTCAAGGAACCGTCTCG | 127.2 ± 0.636 %Rmax |
| CGAGACGGTTCCTTGAACATTAAACAAAATCGGCGT | 108 %Rmax |
| ACGGCACGTAAAGATTGAGAGTTCAAGTAT | 87.9 %Rmax |
| CGAGACGGTTCCTTGAACATTAAA | 22 %Rmax |
| ACGGCACGTAAAGATTGAGAGTTCAAGTATTGGAGT | 110 %Rmax |
| CAATACTTGAACTCTCAATCTTTA | 101 %Rmax |
| CGAGACGGTTCCTTGAACATTAAACAAAAT | 102 %Rmax |
| CGAGACGGTTCCTTGAACATTAAACAAAATCGGC | 112 %Rmax |
| TACTTGAACTCTCAATCTTTACGTGCCGT | 113.9 ± 0.424 %Rmax |
| ACGCCGATTTTGTTTAATGTTCAAGGAACCGTCT | 118 %Rmax |
| ACTCCAATACTTGAACTCTCAA | 41.3 %Rmax |
| ACTCCAATACTTGAACTCTCAATCTT | 116 %Rmax |
| ACGGCACGTAAAGATTGAGAGTTCAAGTATTG | 112 %Rmax |
| ACTCTCAATCTTTACGTGCCGTCAATCTA | 3.05 ± 0.354 %Rmax |
| ACTCCAATACTTGAACTCTCAATCTTTAC | 115.8 ± 0.283 %Rmax |
| ACGGCACGTAAAGATTGAGAGTTCAAGT | 80.4 %Rmax |
| ACTCCAATACTTGAACTCTCAATCTTTA | 115 %Rmax |
| TTGATGTTGAATGTTCAACCAGTC | 118 %Rmax |
| ACGCCGATTTTGTTTAATGTTC | 5.1 %Rmax |
| ACGCCGATTTTGTTTAATGTTCAAGGAA | 94 %Rmax |

| Sequence | binding signal |
| --- | --- |
| ACGCCGATTTTGTTTAATGTTCAAGGAACC | 117 %Rmax |
| CATGGCTACTCCAATACTTGAACTCTCAA | 35.7 ± 0.566 %Rmax |
| ACTCCAATACTTGAACTCTCAATCTTTACGTG | 108 %Rmax |
| ACGCCGATTTTGTTTAATGTTCAA | 29.9 %Rmax |
| TCAATCTACGCCGATTTTGTTTAATGTTC | 5 %Rmax |
| ACGGCACGTAAAGATTGAGAGTTCAA | 4.7 %Rmax |
| ACTCCAATACTTGAACTCTCAATC | 92.7 %Rmax |
| ACGCCGATTTTGTTTAATGTTCAAGGAAC | 109.7 ± 0.566 %Rmax |
| ACGCCGATTTTGTTTAATGTTCAAGGAACCGT | 110 %Rmax |
| CGAGACGGTTCCTTGAACATTAAACAAAATCG | 108 %Rmax |
| AAGAAGTTCAAGCTTCAACCAAAA | 95.2 %Rmax |
| CGAGACGGTTCCTTGAACATTAAACAAA | 68.4 %Rmax |
| ACGCCGATTTTGTTTAATGTTCAAGG | 81 %Rmax |
| ACTCCAATACTTGAACTCTCAATCTTTACGTGCCGT | 115 %Rmax |
| GACCTGTTCAAAGCTCAAGCAGAA | 48.5 %Rmax |
| ACTCCAATACTTGAACTCTCAATCTTTACG | 119 %Rmax |
| CGAGACGGTTCCTTGAACATTAAACA | 68.6 %Rmax |
| ACTCCAATACTTGAACTCTCAATCTTTACGTGCC | 110 %Rmax |
| ACTCCAATACTTGAACTCTC | 7.8 %Rmax |
| ACGGCACGTAAAGATTGAGAGTTCAAGTATTGGA | 116 %Rmax |
